Screen size: about 16,000 compounds; about 4,000 (25%) were called active. Inconclusive results (about 26%) are left out. Only a sample is shown. A number with no mark means an inactive call. Calls follow the shape of the dose curve; as a rule, active = well fitted curve in the direction sought with a large enough effect; inconclusive = small, poorly fitted or top-dose-only effect, or effect the other way; inactive = no such curve, though single readings can be large or run the other way.
target: Cytochrome P450 2C9 (Homo sapiens) (UniProt P11712); assay: Cytochrome panel assay with activity outcomes; settings: recombinant CYP, pro-luciferin dealkylation, luminescence, p450-cyp2c9; series mostly up to 57.1 µM
Sequence (P11712 whole entry, looked up): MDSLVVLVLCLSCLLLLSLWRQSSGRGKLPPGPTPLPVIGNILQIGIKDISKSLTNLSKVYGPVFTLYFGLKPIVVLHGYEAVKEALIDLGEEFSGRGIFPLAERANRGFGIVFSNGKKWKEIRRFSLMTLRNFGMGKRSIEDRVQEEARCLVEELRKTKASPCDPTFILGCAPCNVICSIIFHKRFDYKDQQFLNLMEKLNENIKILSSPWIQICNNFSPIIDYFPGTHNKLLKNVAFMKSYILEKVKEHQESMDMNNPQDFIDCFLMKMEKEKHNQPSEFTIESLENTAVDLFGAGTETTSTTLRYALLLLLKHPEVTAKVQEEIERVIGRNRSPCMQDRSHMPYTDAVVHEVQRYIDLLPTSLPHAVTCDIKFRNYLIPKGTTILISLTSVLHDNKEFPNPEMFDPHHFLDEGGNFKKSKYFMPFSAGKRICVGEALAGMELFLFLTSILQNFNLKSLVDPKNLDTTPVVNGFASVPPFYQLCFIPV
% is scaled to controls: 0 for no effect and ±100 for the full control effect.

Compound | AC50 | activity, negative = inhibition
Cc1ccccc1-c1nc(Nc2ccncc2)c2ccccc2n1 | – | -3.63% [at 2.29 µM]
CC1=C(C(N)=O)C(c2cccs2)n2nc(-c3cccc(Cl)c3)nc2N1 (stereo unspecified) | 12600 nM (active) | –
C(=N\N1CCN(C2c3ccccc3-c3ccccc32)CC1)/c1cccnc1 | 200 nM (active) | –
Cc1ccccc1NC(=O)CN1CCC(n2nnc3ccccc32)CC1 | inactive | –
COc1cc(N=C(N)N=C(N)N)c2ncccc2c1 | – | 8.03% [at 11.4 µM]
Cc1ccccc1-c1nc(-n2ccnc2)c2ccccc2n1 | – | -7.55% [at 2.29 µM]
O=C(c1cccc(F)c1)N1CCC2(CCN(Cc3ccncc3)CC2)CC1 | 2510 nM (active) | –
NC(=O)c1ccc(C2SCC(=O)N2Cc2ccccc2)cc1 (stereo unspecified) | 12600 nM (active) | –
Cc1c(NC(=O)Nc2c(Cl)cccc2Cl)c(=O)n(-c2ccccc2)n1C | – | -2.44% [at 11.4 µM]
COc1ncc2nc(-c3cn(C)c4ccccc34)c(=O)n(Cc3ccc(F)cc3)c2n1 | inactive | –
Cc1cc(C)nc(SCCc2cccc[n+]2C)n1 | – | -3.45% [at 11.4 µM]
N[C@@H](CSCc1ccc(I)cc1)C(=O)O | – | 12.7% [at 11.4 µM]
COc1cccc(-c2cncnc2NCCc2cnc[nH]2)c1 | 251 nM (active) | –
COc1ccc(C(=O)N2CCC3(CC2)CCN(c2ncccn2)CC3)cc1 | inactive | –
CC(=O)N1N=C(c2cccc([N+](=O)[O-])c2)OC1c1ccccc1Cl (stereo unspecified) | 891 nM (active) | –
C/C(=N\N1CCN(C2c3ccccc3-c3ccccc32)CC1)c1cccnc1 | 562 nM (active) | –
CCOc1c2ccc(C(=O)NCc3ccc4c(c3)OCO4)cc2nn1CC | 14100 nM (active) | –
O=C(O)c1cccc(N2CCCC2=O)c1 | 12600 nM (active) | –
NNC(=O)c1ccc[n+](CCc2ccccc2)c1 | – | -1.12% [at 11.4 µM]
COc1ccccc1N1CCN(CCN2C(=O)CC3(CCCC3)CC2=O)CC1 | inactive | –
CC1(C)O[C@H]2[C@@H](c3[nH]nc4c(=O)[nH]c(=O)[nH]c34)OC[C@H]2O1 | – | 5.4% [at 11.4 µM]
N=C(N)SCCCN | – | 7.79% [at 11.4 µM]
Cc1cnc(CNc2ccnc(-c3ccc(N(C)C)cc3)n2)cn1 | – | 1.73% [at 2.29 µM]
c1csc(CNc2ncncc2-c2ccc3c(c2)OCO3)c1 | 316 nM (active) | –
Cc1cc(Cl)ccc1OCC(=O)Nc1nc(N)nc(N)n1 | – | 23.6% [at 11.4 µM]
Cc1nn(-c2nc3ccccc3[nH]2)c(N)c1-c1ccc(Cl)cc1 | 3980 nM (active) | –

Source: PubChem BioAssay AID1851 (National Center for Advancing Translational Sciences (NCATS), 2009)
